The list shows a part of the results. Unmarked numbers belong to inactive results.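 The calls were made as follows: active = mean activity change at or below -40%, meaning activation of 40% or more, at 20 µM; inactive = the rest.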
The compounds below were run against Apoptotic protease-activating factor 1 (Homo sapiens) (UniProt O14727) (assay: Apaf-1 activators, single-dose retest, confirmation, biochemical, fluorescence, DEVD-Rh110, 20 µM (AID 504617)). Conditions: reconstituted apoptosome caspase-3 activity, at 20 µM, hits give low values.
Chain of Apoptotic protease-activating factor 1 (Homo sapiens) (O14727 whole entry, looked up): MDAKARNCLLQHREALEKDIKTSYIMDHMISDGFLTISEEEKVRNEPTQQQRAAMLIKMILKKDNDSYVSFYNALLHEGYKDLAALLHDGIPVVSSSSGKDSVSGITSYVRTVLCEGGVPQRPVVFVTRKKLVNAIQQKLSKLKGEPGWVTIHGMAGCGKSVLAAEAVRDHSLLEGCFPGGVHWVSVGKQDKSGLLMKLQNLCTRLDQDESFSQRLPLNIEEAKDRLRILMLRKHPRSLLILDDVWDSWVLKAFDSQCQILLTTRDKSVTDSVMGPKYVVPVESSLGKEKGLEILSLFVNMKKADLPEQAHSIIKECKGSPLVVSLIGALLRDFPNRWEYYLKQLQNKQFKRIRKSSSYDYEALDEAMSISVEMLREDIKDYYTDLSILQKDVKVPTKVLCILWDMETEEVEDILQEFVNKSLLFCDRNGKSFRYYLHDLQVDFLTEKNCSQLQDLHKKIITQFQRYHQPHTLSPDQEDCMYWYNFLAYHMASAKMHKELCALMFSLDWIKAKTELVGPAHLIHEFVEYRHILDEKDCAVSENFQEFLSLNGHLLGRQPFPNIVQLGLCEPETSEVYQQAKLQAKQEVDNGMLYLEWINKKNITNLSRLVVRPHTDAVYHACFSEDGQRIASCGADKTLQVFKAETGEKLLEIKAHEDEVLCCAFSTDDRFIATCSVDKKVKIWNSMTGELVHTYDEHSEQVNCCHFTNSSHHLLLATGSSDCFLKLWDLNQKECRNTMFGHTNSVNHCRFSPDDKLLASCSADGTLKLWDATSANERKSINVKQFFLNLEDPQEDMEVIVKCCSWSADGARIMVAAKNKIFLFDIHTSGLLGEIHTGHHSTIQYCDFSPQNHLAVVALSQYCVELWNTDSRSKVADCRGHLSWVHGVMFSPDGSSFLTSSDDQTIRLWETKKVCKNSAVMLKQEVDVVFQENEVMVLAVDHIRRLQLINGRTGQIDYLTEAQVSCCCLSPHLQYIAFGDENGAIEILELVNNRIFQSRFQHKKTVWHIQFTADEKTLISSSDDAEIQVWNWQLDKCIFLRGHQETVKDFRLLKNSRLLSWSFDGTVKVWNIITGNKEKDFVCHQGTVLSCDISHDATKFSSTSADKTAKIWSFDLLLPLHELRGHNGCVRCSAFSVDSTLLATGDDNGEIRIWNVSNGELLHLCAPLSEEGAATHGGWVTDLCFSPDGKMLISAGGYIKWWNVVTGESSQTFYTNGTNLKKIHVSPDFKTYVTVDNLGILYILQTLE

SMILES	activity change, negative = activation
COC(=O)C(C)N(C#N)c1nc(C)nc(C)n1 (stereo unspecified)	10.4%
COc1ccc(S(=O)(=O)N2CCCCC2)cc1NC(=O)c1cc([N+](=O)[O-])ccc1N1CCOCC1	13.5%
CC(C)OCCCNC(=S)N1CCC(C(=O)c2ccc3c(c2)OCCO3)CC1	17.5%
Cc1nn(CC(=O)Nc2ccc(C#N)cc2)c(C)c1[N+](=O)[O-]	-10.5%
CCOCCc1c(O)nc(SCC(=O)NCc2ccco2)[nH]c1=O	7%
CC(=O)NC(=S)NNC(=O)c1ccc(Br)cc1	17.7%
COC(CNC(=O)Cn1ncc2ccsc2c1=O)OC	10.8%
CC(C)N1CCC(NC(=O)Nc2ccccc2)CC1	9.51%
COc1ccc(C2CC(c3ccccc3)Nc3ncnn32)cc1 (stereo unspecified)	8.21%
COc1ccccc1OCC(=O)Nc1c2c(nn1-c1ccc(F)cc1)CS(=O)(=O)C2	9.31%
COc1cccc(C(=O)Nc2ccc(N3CCCC3)cc2)c1	7.29%
O=C(Nc1ccccc1F)c1ccccc1-c1ccccc1	4.47%
Cc1ccc(S(=O)(=O)N2CCOCC2)cc1C(=O)NC(=S)N(Cc1ccccc1)C(C)C	16.4%
CN(C)S(=O)(=O)c1ccc(C(=O)NCCN=C2NS(=O)(=O)c3ccccc32)cc1	4.07%
COc1cc(C(=O)NCc2nnc(SCC(=O)Nc3nc4ccc(C)cc4s3)o2)cc(OC)c1OC	8.22%
CCCC(=O)Nc1nc2ccc(NC(=O)c3c(F)c(F)c(OC)c(F)c3F)cc2s1	9.11%
